Assay results reported in PubChem BioAssay AID1159580 (chemical genetic matrix, 2015).
The whole screen tested about 5,500 compounds, of which about 2,000 (36%) were called active. Inconclusive results (about 18%) are left out. No stated cut-off is given here; in the data, active means normalized growth mostly below about 0.91 (no sharp cut-off); inconclusive means no clear call, values can overlap the other calls; inactive means mostly above about 0.92. The list shows a part of the results.

Test: chemical genetic growth profiling, strain panel (AID 1159580);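 further: tested at 20 µM; growth read once vehicle control cultures reached saturation at 30 °C; 1 = growth at the plate median or of vehicle wells; lower values mean less growth of the strain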
Details: growth OD

Measured: normalized growth

NC(=O)NC(=O)Cc1ccccc1
inactive: S. cerevisiae deletion strains, locus YJR075W, strain HOC1, active compounds read low 1.01 | S. cerevisiae deletion strains, locus YKL009W, strain mrt4, active compounds read low 0.99 | S. cerevisiae deletion strains, locus YKL068W, active compounds read low 0.998 | S. cerevisiae deletion strains, locus YKL085W, strain MDH1 (second series), active compounds read low 0.994 | S. cerevisiae deletion strains, locus YKL085W, strain MDH1, active compounds read low 0.994 | S. cerevisiae deletion strains, locus YKL160W, strain elf1, active compounds read low 0.941 | S. cerevisiae deletion strains, locus YKL190W, strain CNB1, active compounds read low 1.03 | S. cerevisiae deletion strains, locus YKR001C, strain vps1, active compounds read low 0.994 | S. cerevisiae deletion strains, locus YKR026C, strain gcn3, active compounds read low 0.993 | S. cerevisiae deletion strains, locus YKR091W, strain srl3, active compounds read low 0.98 | S. cerevisiae deletion strains, locus YLL001W, strain dnm1, active compounds read low 1.02 | S. cerevisiae deletion strains, locus YLL026W, active compounds read low 0.984 | S. cerevisiae deletion strains, locus YLL041C, strain sdh2, active compounds read low 1 | S. cerevisiae deletion strains, locus YLR027C, strain aat2, active compounds read low 0.988 | S. cerevisiae deletion strains, locus YLR039C, strain RIC1, active compounds read low 1.02 | S. cerevisiae deletion strains, locus YLR058C, strain SHM2, active compounds read low 1.01 | S. cerevisiae deletion strains, locus YLR102C, strain apc9, active compounds read low 0.999 | S. cerevisiae deletion strains, locus YLR113W, strain HOG1, active compounds read low 1.01 | S. cerevisiae deletion strains, locus YLR221C, strain rsa3, active compounds read low 1.03 | S. cerevisiae deletion strains, locus YLR258W, strain gsy2, active compounds read low 0.977 | S. cerevisiae deletion strains, locus YLR262C, strain YPT6 (second series), active compounds read low 0.99 | S. cerevisiae deletion strains, locus YLR262C, strain YPT6, active compounds read low 1.05 | S. cerevisiae deletion strains, locus YLR268W, strain sec22, active compounds read low 0.985 | S. cerevisiae deletion strains, locus YLR320W, strain mms22, active compounds read low 1.02 | S. cerevisiae deletion strains, locus YLR330W, strain CHS5, active compounds read low 1.01 | S. cerevisiae deletion strains, locus YLR342W, strain FKS1 (second series), active compounds read low 1.05 | S. cerevisiae deletion strains, locus YLR342W, strain FKS1, active compounds read low 0.999 | S. cerevisiae deletion strains, locus YLR357W, strain rsc2, active compounds read low 0.949 | S. cerevisiae deletion strains, locus YLR370C, strain arc18, active compounds read low 0.966 | S. cerevisiae deletion strains, locus YLR371W, strain rom2, active compounds read low 0.997 | S. cerevisiae deletion strains, locus YLR384C, strain iki3, active compounds read low 0.982 | S. cerevisiae deletion strains, locus YLR418C, strain cdc73, active compounds read low 0.998 | S. cerevisiae deletion strains, locus YML016C, strain PPZ1, active compounds read low 1.01 | S. cerevisiae deletion strains, locus YML032C, strain rad52, active compounds read low 1 | S. cerevisiae deletion strains, locus YML120C, strain ndi1, active compounds read low 1.01 | S. cerevisiae deletion strains, locus YML124C, strain tub3, active compounds read low 0.996 | S. cerevisiae deletion strains, locus YMR058W, strain fet3, active compounds read low 0.978 | S. cerevisiae deletion strains, locus YMR078C, strain ctf18, active compounds read low 0.997 | S. cerevisiae deletion strains, locus YMR125W, strain sto1, active compounds read low 0.957 | S. cerevisiae deletion strains, locus YMR129W, active compounds read low 0.966 | S. cerevisiae deletion strains, locus YMR205C, strain PFK2, active compounds read low 1.01 | S. cerevisiae deletion strains, locus YMR223W, strain ubp8, active compounds read low 1.01 | S. cerevisiae deletion strains, locus YMR231W, strain pep5, active compounds read low 1 | S. cerevisiae deletion strains, locus YMR263W, strain SAP30, active compounds read low 1.01 | S. cerevisiae deletion strains, locus YMR307W, strain GAS1, active compounds read low 1.08 | S. cerevisiae deletion strains, locus YNL067W, strain RPL9B, active compounds read low 1.02 | S. cerevisiae deletion strains, locus YNL071W, strain lat1, active compounds read low 0.995 | S. cerevisiae deletion strains, locus YNL128W, strain TEP1, active compounds read low 1 | S. cerevisiae deletion strains, locus YNL153C, strain GIM3, active compounds read low 1.03 | S. cerevisiae deletion strains, locus YNL183C, strain NPR1, active compounds read low 0.94 | S. cerevisiae deletion strains, locus YNL209W, strain ssb2, active compounds read low 0.975 | S. cerevisiae deletion strains, locus YNL233W, strain BNI4, active compounds read low 1.01 | S. cerevisiae deletion strains, locus YNL248C, strain rpa49, active compounds read low 0.917 | S. cerevisiae deletion strains, locus YNL250W, strain rad50, active compounds read low 0.992 | S. cerevisiae deletion strains, locus YNL271C, strain bni1, active compounds read low 0.992 | S. cerevisiae deletion strains, locus YNL298W, strain CLA4, active compounds read low 1 | S. cerevisiae deletion strains, locus YNL307C, strain MCK1, active compounds read low 0.994 | S. cerevisiae deletion strains, locus YNL322C, strain KRE1 (second series), active compounds read low 0.965 | S. cerevisiae deletion strains, locus YNL322C, strain KRE1, active compounds read low 1.01 | S. cerevisiae deletion strains, locus YNR049C, strain mso1, active compounds read low 0.962 | S. cerevisiae deletion strains, locus YNR052C, strain pop2, active compounds read low 0.989 | S. cerevisiae deletion strains, locus YOL006C, strain TOP1, active compounds read low 1.14 | S. cerevisiae deletion strains, locus YOL012C, strain htz1 1.28 | S. cerevisiae deletion strains, locus YOL147C, strain pex11, active compounds read low 0.997 | S. cerevisiae deletion strains, locus YOR001W, strain rrp6, active compounds read low 1.02 | S. cerevisiae deletion strains, locus YOR061W, strain CKA2, active compounds read low 1 | S. cerevisiae deletion strains, locus YOR069W, strain VPS5, active compounds read low 1 | S. cerevisiae deletion strains, locus YOR070C, strain gyp1, active compounds read low 0.996 | S. cerevisiae deletion strains, locus YOR080W, strain dia2, active compounds read low 0.986 | S. cerevisiae deletion strains, locus YOR083W, strain WHI5, active compounds read low 0.913 | S. cerevisiae deletion strains, locus YOR106W, strain vam3, active compounds read low 0.96 | S. cerevisiae deletion strains, locus YOR136W, strain idh2, active compounds read low 0.995 | S. cerevisiae deletion strains, locus YOR144C, strain elg1, active compounds read low 0.994 | S. cerevisiae deletion strains, locus YOR184W, strain ser1, active compounds read low 0.988 | S. cerevisiae deletion strains, locus YOR231W, strain MKK1, active compounds read low 0.988 | S. cerevisiae deletion strains, locus YOR265W, strain rbl2, active compounds read low 0.99 | S. cerevisiae deletion strains, locus YOR270C, strain vph1, active compounds read low 0.979 | S. cerevisiae deletion strains, locus YOR290C, strain snf2, active compounds read low 0.936 | S. cerevisiae deletion strains, locus YOR316C, strain cot1, active compounds read low 0.994 | S. cerevisiae deletion strains, locus YPL051W, strain arl3, active compounds read low 0.974 | S. cerevisiae deletion strains, locus YPL055C, strain LGE1, active compounds read low 1.08 | S. cerevisiae deletion strains, locus YPL078C, strain atp4, active compounds read low 0.955 | S. cerevisiae deletion strains, locus YPL106C, strain sse1, active compounds read low 0.992 | S. cerevisiae deletion strains, locus YPL240C, strain hsp82, active compounds read low 0.997 | S. cerevisiae deletion strains, locus YPL241C, strain CIN2, active compounds read low 1.03 | S. cerevisiae deletion strains, locus YPL256C, strain CLN2, active compounds read low 0.96 | S. cerevisiae deletion strains, locus YPR119W, strain clb2, active compounds read low 1 | S. cerevisiae deletion strains, locus YPR141C, strain kar3, active compounds read low 0.988 | S. cerevisiae deletion strains, locus YPR163C, strain tif3, active compounds read low 0.995 | S. cerevisiae deletion strains, locus YPR167C, strain met16, active compounds read low 0.996 | S. cerevisiae deletion strains, strain wtn01, active compounds read low 0.976 | S. cerevisiae strains, strain wild type, active compounds read low 1.06
